Assay outcomes: PubChem, Broad Institute
PGC1a acetyl inh: modulators of PGC1a acetylation; U2OS PGC1a acetylation, AlphaScreen anti-acetyl-lysine; with virally co-expressed GCN5 acetyltransferase; inhibition, % at 15.6 µM; 0.17% of 350,000 active; AID 651687;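 active = every replicate shows inhibition of at least 40%; inconclusive = mean inhibition at least 40% but some replicate below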;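 also: 0% = neutral control wells and 100% = positive control wells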
NSD2 inh: NSD2 (human) methyltransferase inhibition. O96028. NSD2 peptide methylation, AlphaScreen, 120 min. inhibition, % at 12.5 µM. 0.54% of 310,000 active; in the data active = inhibition above about 50%
GSIS activator: primary screen for activators of insulin secretion dependent on glucose, INS-1E cells, GLuc reporter luminescence; 0.61% of 370,000 active; AID 743287; activation, % at 16.6 µM; INS-1E GLuc reporter insulin secretion, 2-3 h;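 active = lowest replicate activation of at least 40%, so every replicate reaches that level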;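 also: 0% = median of neutral control wells and 100% = median of IBMX positive control wells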
Env fusion inh: blocks HIV Env-driven cell-cell fusion | 1.1% of 360,000 active | HeLa-JRFL Env/CEM21 cell fusion, luciferase | inhibition, % at 12.3 µM;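 active = mean replicate inhibition score of at least 50 and every replicate individually at or above 50; inconclusive = only one of the two criteria met; inactive = mean below 50 and not all replicates reaching 50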;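 also: 0% = plate neutral controls and 100% = maraviroc near 300 nM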
AF4-AF9 inh: MLL-AF4/AF9 protein interaction inhibition; P42568; AlphaScreen, biotin-AF4 peptide binding to FLAG-AF9; inhibition, % at 10 µM; 0.47% of 350,000 active; AID 651704;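 active = every replicate reaching a set inhibition limit, whatever the replicate mean, cut at about 25% in these data; inconclusive = mean inhibition reaches that limit but some replicates miss it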;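 also: 0% = plate neutral control median and 100% = total signal loss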
Starred values were filed as active, the others as inactive; ? = inconclusive; / = no result given; [ ] = remark or other dose. An excerpt weighted towards active compounds, which were near 2.1% of everything screened.

SMILES	PGC1a acetyl inh	NSD2 inh	GSIS activator	Env fusion inh	AF4-AF9 inh
COc1ccc(C(CCN2CCCC2)c2c(OC)cc(OC)c3c(-c4ccccc4)cc(=O)oc23)cc1 (stereo not given)	/	/	-23	-32	15
CN(C)S(=O)(=O)n1cc(/C=C(\NC(=O)c2ccccc2F)C(=O)NCCCN2CCOCC2)c2ccccc21	0	1	-14	8	-1
COc1ccc(Nc2oc(COc3ccc(Cl)cc3)nc2C#N)cc1	7	0	/	84*	/
CN(C)/C=C/C(=O)/C=C/c1ccc(Cl)cc1	10	2	-1	-15	1
Cc1cc(C=O)c(C)n1-c1ccc(N2CCCCC2)c([N+](=O)[O-])c1	15	65*	/	/	/
O=C(CCN1C(=O)/C(=C/c2ccco2)SC1=S)Nc1ccc(C(=O)O)c(O)c1	/	27	-3	-13	6
COC(=O)Nc1ccc(=O)n(Cc2c(Cl)cccc2Cl)c1	7	4	/	50*	/
CCOC(=O)CN1CCCc2nc(C)c(C)cc21	/	/	/	84*	-3
CCN1C(=O)[C@@H]2[C@@H](c3ccc(-c4ccc(Cl)c(Cl)c4)cc3)N3CCCC[C@@]3(C(=O)OC)[C@@H]2C1=O	2	/	/	63*	-31
COc1ccc(-n2cc(C(=O)c3cc(Cl)ccc3O)cc(C#N)c2=O)cc1	4	-1	-7	7	-18
CN(c1ccc(F)cc1)S(=O)(=O)c1ccc(Cl)c(C(=O)NCC2CCCO2)c1 (stereo not given)	-5	-6	43*	0	1
CC(C)COc1cccc(C(=O)Nc2ccc(S(=O)(=O)N3CCOCC3)cc2)c1	-10	1	-19	25	/
CC(C)CNc1ncnc2c1ncn2[C@H]1CN(Cc2cccs2)C[C@@H](CO)O1	/	-1	-14	49	-4
Cc1ccc(S(=O)(=O)Oc2ccccc2-c2ccccc2)cc1	-14	-4	/	60*	-1
Cc1ccc(/C=C2\CCOC2=O)cc1	/	-1	1	-13	0
CC1CC(C)CN(C(=O)COC(=O)CN2C(=O)c3ccccc3C2=O)C1 (stereo not given)	-3	0	-13	2	-2
COc1ccc(S(=O)(=O)N[C@@H]2C=C[C@@H](CC(=O)N3CCN(c4ccccc4)CC3)O[C@@H]2CO)cc1	3	/	-2	0[16.7 µM]	-2
CC1(C(=O)NCc2ccc3c(c2)OCO3)CCN1Cc1csc2ccccc12 (stereo not given)	-3	25	-30	98*	-2
N#Cc1sc2nc(-c3ccccc3)cc(-c3ccco3)c2c1N	7	/	/	-71	/
Cc1cccc(-c2nc(C)cc(=O)[nH]2)c1	/	-2	9	-15	-15
COc1cc(/C(C)=N\NC(=O)CSc2nc3ccccc3n2C)ccc1O	6	/	42*	1	6
Cc1ccc(NS(=O)(=O)c2cc(C(=O)N(C)C3CCN(C)CC3)ccc2Cl)cc1Cl	-5	1	14	75*	2
CO[C@H]1CN(C)C(=O)c2cc(NC(=O)CC(F)(F)F)ccc2OC[C@@H](C)N(S(=O)(=O)c2cn(C)cn2)C[C@H]1C	1	/	0	/	-2
CCOc1ccc(C(C(=O)NCC2CCCO2)N(C(=O)c2snc(C(N)=O)c2N)c2ccc3c(c2)OCCO3)cc1 (stereo not given)	/	-1	-6	-6	27*
Cc1nn(S(=O)(=O)c2ccccc2)c(C)c1Sc1ccc([N+](=O)[O-])cc1	-25	4	-22	/	/
SMILES	PGC1a acetyl inh	NSD2 inh	GSIS activator	Env fusion inh	AF4-AF9 inh
COc1ccc(-c2c(C)nn3c(C(F)(F)F)cc(C)nc23)cc1	-5	0	/	87*	4
Cc1ccccc1OCCCCn1cnc2ccccc21	-2	0	/	65*	/
CC(=O)Nc1ccc2c(c1)C(=O)N(C)C[C@H](C)[C@H](CN(C)S(C)(=O)=O)O2	/	/	-3	/	/
OCCCn1c(CCNc2nc(-c3ccc(F)cc3)cs2)nc2cc(C(F)(F)F)ccc21	-5	/	-31	72*	/
C[C@H]1CCCCO[C@H](CN(C)Cc2ccc3c(c2)OCO3)[C@@H](C)CN([C@@H](C)CO)C(=O)c2cc(NC(=O)Nc3ccc4c(c3)OCO4)ccc2O1	10	/	-36	21[16.7 µM]	29*
CCCn1c(C(C)NC(=O)c2ccccc2)nc2ccccc21 (stereo not given)	5	-1	12	-33	/
COC(=O)[C@@]12C[C@@H](CC(=O)NCc3ccc(OC)c(OC)c3)C(=O)N(CCc3ccc(OC)c(OC)c3)C1=CCC(C)(C)C2	/	/	-21	67*	7
